{"source": "PubChem BioAssay (EPA / NIEHS)", "note": "Where “and” joins values, the source holds several entries; their conditions need not be identical. Identical values can stand only once. The source holds several records for some structures; these can differ, active in one and inactive in another. Calls of active or inactive are those of the source. The calls were made as follows: active = hit-call score of the fitted dose curve at least 0.9, where 1 is the maximum; inactive = score below 0.9."}
{"assay": "ATG_EGR_CIS: Attagene CIS-FACTORIAL HepG2 Assay for human Early Growth Response 1 (EGR1) (AID 2282938)", "conditions": "HepG2 Attagene CIS-FACTORIAL EGR reporter mRNA; actives raise or lower the signal", "method": "ATG_CIS is a cell-based, multiplexed-readout assay that uses HepG2, a human liver cell line, with measurements taken at 24 hours after chemical dosing in a 24-well plate.ATG_EGR_CIS is one of 52 assay component(s) measured or calculated from the ATG_CIS assay. It is designed to make measurements of mRNA induction, a form of inducible reporter, as detected with fluorescence intensity signals by Reverse transcription polymerase chain reaction (RT-PCR) and Capillary electrophoresis technology.Data from the assay component ATG_EGR_CIS was analyzed into 1 assay endpoint. This assay endpoint, ATG_EGR_CIS, was analyzed with bidirectional fitting relative to DMSO as the negative control and baseline of activity. Using a type of inducible reporter, measures of mRNA for gain or loss-of-signal activity can be used to understand the reporter gene at the transcription factor-level as they relate to the gene EGR1. Furthermore, this assay endpoint can be referred to as a primary readout, because this assay has produced multiple assay endpoints where this one serves a reporter gene function. To generalize the intended target to other relatable targets, this assay endpoint is annotated to the dna binding intended target family, where the subfamily is zinc finger.\nHuman liver HepG2 cells are transiently transfected with multiple reporter transcription units (MRTUs) in 6-well plates using FuGene 6 reagent (Roche; 3 ml FuGene/1 mg DNA). The MRTU constructs are regulated by a cis-regulating element (promoter). […] A major difference between the CIS and TRANS system is that in CIS activities of endogenous TFs are measured, whereas the TRANS assay evaluates changes in activities of exogenous, chimeric NR-Gal4 proteins. […] At the end of 24 hour incubation, total RNA was isolated using TriZol reagent (Invitrogen). The isolated RNA is then reverse-transcribed using oligo(dT) primer and Mo-MLV reverse transcriptase (Invitrogen) with DNAse I (Ambion) treatment for 30 min. The one-tenth of the produced cDNA was amplified by PCR using Taq DNA polymerase (Invitrogen) and two reporter sequence-specific primers. The PCR products were fluorescently labeled by primer extension with 6-arboxyfluorescein (6-FAM) 5'-labeled reporter sequence-specific primer (2 min at 95 C, 20 s at 68 C and 10 min at 72 C) and these products were digested with 5U of HpaI (New England Biolabs) for 2h at 37 C. The fragments were purified using Qiaquick PCR columns (Qiagen), analyzed on an ABI 3130xL genetic analyzer (Applied Biosystems) with peak positions identified by using a set of X-rhodamine (ROX)-labeled MapMarker1000 molecular weight standards (BioVentures). The raw capillary electrophoresis data was processed using Attagraph software (Attagene)."}
{"smiles": "CC(Oc1ccc(Cl)cc1Cl)C(=O)O", "note": "(stereo not given)", "outcome": "inactive"}
{"smiles": "CC1=C(C(=O)Nc2ccccc2)SCCO1", "outcome": "inactive"}
{"smiles": "CC(C)Oc1cc(-n2nc(C(C)(C)C)oc2=O)c(Cl)cc1Cl", "outcome": "inactive"}
{"smiles": "CN(C)C(=S)SSC(=S)N(C)C", "outcome": "inactive"}
{"smiles": "COC(=O)N(OC)c1ccccc1COc1ccn(-c2ccc(Cl)cc2)n1", "outcome": "inactive"}
{"smiles": "C=CC1(C)OC(=O)N(c2cc(Cl)cc(Cl)c2)C1=O", "note": "(stereo not given)", "outcome": "inactive"}
{"smiles": "CCCCNC(=O)OCC#CI", "outcome": "inactive", "AC50": "33.4 µM (active)"}
{"smiles": "COP(=S)(OC)Oc1nc(Cl)c(Cl)cc1Cl", "outcome": "inactive"}
{"smiles": "CNC(=S)S", "AC50": "50 µM (active)", "outcome": "inactive"}
{"smiles": "CON(C)C(=O)Nc1ccc(Cl)c(Cl)c1", "outcome": "inactive"}
{"smiles": "CS/C(C)=N/OC(=O)N(C)SN(C)C(=O)O/N=C(\\C)SC", "outcome": "inactive"}
{"smiles": "C=CCC1=C(C)C(OC(=O)C2C(C=C(C)C)C2(C)C)CC1=O", "note": "(stereo not given)", "AC50": "33.4 µM (active) [middle of 5 runs]", "outcome": "inactive"}
{"smiles": "CC(C)C1(C)N=C(c2nc3ccccc3cc2C(=O)O)NC1=O", "note": "(stereo not given)", "outcome": "inactive"}
{"smiles": "CC(C)(C)c1ccc(CSc2cnn(C(C)(C)C)c(=O)c2Cl)cc1", "AC50": "0.128 µM (active)"}
{"smiles": "CCCCOC(=O)c1ccccc1C(=O)OCCCC", "AC50": "34.1 µM (active)", "outcome": "inactive"}
{"smiles": "CCOc1cc(Oc2ccc(C(F)(F)F)cc2Cl)ccc1[N+](=O)[O-]", "outcome": "inactive"}
{"smiles": "Cc1cc(Cl)ccc1OCC(=O)O", "outcome": "inactive"}
{"smiles": "COC(=O)c1ccccc1C(=O)OC", "outcome": "inactive"}
{"smiles": "Cc1ccc(-c2c(Cl)nc(C#N)n2S(=O)(=O)N(C)C)cc1", "outcome": "inactive"}
{"smiles": "CC1COC(Cn2cncn2)(c2ccc(Oc3ccc(Cl)cc3)cc2Cl)O1", "note": "(stereo not given)", "outcome": "inactive"}
{"smiles": "O=C(O)c1nc(Cl)ccc1Cl", "outcome": "inactive"}
{"smiles": "CCc1nn(C)c(C(=O)NCc2ccc(C(C)(C)C)cc2)c1Cl", "outcome": "inactive"}
{"smiles": "CCCCNC(=O)n1c(NC(=O)OC)nc2ccccc21", "outcome": "inactive"}
{"smiles": "CCCCC(CC)COC(=O)c1ccccc1C(=O)OCC(CC)CCCC", "note": "(stereo not given)", "outcome": "inactive"}
{"smiles": "Oc1ccccc1-c1ccccc1", "outcome": "inactive", "AC50": "62.4 µM (active)"}
{"smiles": "O=C(O)COc1nc(Cl)c(Cl)cc1Cl", "outcome": "inactive"}
{"smiles": "Cc1c(F)c(F)c(COC(=O)C2C(/C=C(\\Cl)C(F)(F)F)C2(C)C)c(F)c1F", "note": "(stereo not given)", "outcome": "inactive"}
{"smiles": "C=CCC1=C(C)[C@@H](OC(=O)[C@@H]2[C@@H](C=C(C)C)C2(C)C)CC1=O", "outcome": "inactive"}
{"smiles": "N#Cc1nn(-c2c(Cl)cc(C(F)(F)F)cc2Cl)c(N)c1S(=O)C(F)(F)F", "note": "(stereo not given)", "outcome": "inactive", "AC50": "35.8 µM (active)"}
{"smiles": "CNC(=O)ON=CC(C)(C)SC", "outcome": "inactive"}
{"smiles": "CCCN(CCC)c1c([N+](=O)[O-])cc(S(N)(=O)=O)cc1[N+](=O)[O-]", "outcome": "inactive"}
{"smiles": "CO/C=C(/C(=O)OC)c1ccccc1Oc1cc(Oc2ccccc2C#N)ncn1", "AC50": "11.7 µM (active) and 13.8 µM (active)", "outcome": "inactive"}
{"smiles": "CCOC(=O)C(Cl)Cc1cc(-n2nc(C)n(C(F)F)c2=O)c(F)cc1Cl", "note": "(stereo not given)", "outcome": "inactive"}
